Results on 40 compounds are retold here after PubChem BioAssay.

Molecules are shown by their SMILES. Active and inactive are the calls of the source. The rule behind the calls is not given here.

The experiment is described as follows: Brca1-Bard1 BiLC signal decrease – luminescence, single concentration, counter-screen for Mdm2/MdmX interaction inhibitor project, confirmation (AID 504668). The settings on record: Brca1/Bard1 bimolecular luciferase complementation counterscreen, at 8 µM, active compounds read high. For orientation: Counterscreens check selectivity or assay interference.
For orientation: inhibition means the change of the read-out against control, counted positive when it falls. Take `CCOc1ccc(-c2nnc(SCC(=O)Nc3ccc4c(c3)c3ccccc3n4CC)n2N)cc1`: the inhibition was 23.1% (active).

On to `CCC(C)Nc1nc(-c2ccccn2)nc2ccccc12` (stereo not given), for which the inhibition is 29.2% (active).

As to `Nc1nonc1-c1nc2ccccc2n1CC(=O)Nc1ccccc1`, the inhibition is 24.8% (active).

Regarding `O=C(c1ccc(Br)cc1)C(CN1CCOCC1)c1ccccc1` (stereo not given), the inhibition is 24.6% (active). The figure for `COc1ccc(-c2nc(CN3CCN(c4cc(C)nc(C)c4)CC3)c(C)o2)c2ccccc12` is 34.4% (active). For the compound `CCOc1ccc(CNC(=O)c2cc3oc4ccccc4c3n2C)cc1`, the inhibition is 25.6% (active). `Cc1cccc(NC(=O)[C@H](Cc2c[nH]c3ccccc23)NC(=O)[C@@H]2Cc3ccccc3CN2)c1`: the inhibition was 26.6% (active). The figure for `Cc1cc(SCC(=O)N/N=C/c2ccc(O)cc2O)nc2ccccc12` is 32.4% (active). `O=C(Nc1nc(-c2ccccn2)cs1)c1ccc(Cl)s1`: the inhibition is 24.4% (active). As to `O=c1c2ccccc2nc(N/N=C/c2c(O)ccc3ccccc23)n1O`, the inhibition was 35.9% (active). Take `CCN(C[C@H]1N[C@@](CC)(C(=O)OC)[C@H]2C(=O)N(Cc3ccccc3)C(=O)[C@@H]12)S(=O)(=O)c1ccc(-c2ccccc2)cc1`: the inhibition was 34% (active). The figure for `O=[N+]([O-])c1ccccc1C1Nc2cccc3cccc(c23)N1` is 26.9% (active).

In the case of `CN(C)CCN(C(=O)/C=C/c1cccs1)c1nc2c(F)cc(F)cc2s1`, the inhibition is 28.9% (active). In the case of `CC(C)CCNC(=O)C(c1ccncc1)N(Cc1cccs1)C(=O)Cn1nnc(-c2ccc(F)cc2)n1` (stereo not given) it was 26.3% (active); in that of `O=C(CCCN1C(=O)/C(=C\c2ccco2)SC1=S)Nc1cccc2ccccc12`, 28.5% (active); in that of `Oc1c(C(c2ccccn2)N2CCC(Cc3ccccc3)CC2)cc(Cl)c2cccnc12` (stereo not given), 33.2% (active). The figure for `CS(=O)(=O)Nc1ccccc1C(=O)Nc1cc(Cl)cc(Cl)c1` is 28.3% (active); for `Nc1cccc2nc3ccccc3cc12` it is 32.2% (active); for `COc1ccc([C@@H]2[C@@H]3C(=O)N(C(C)(C)C)C(=O)[C@@H]3[C@]3(CC(C)C)C(=O)N(c4ccc(C(F)(F)F)cc4)C(=O)N23)cc1` it is 35% (active). Turning to `O=C(CCl)Nc1cccc(S(=O)(=O)NC2=NCCCCC2)c1`, the inhibition was 35.8% (active). As for `CC(=O)NC(c1cc(Cl)c2cccnc2c1O)C1CC1` (stereo not given), the inhibition is 33.4% (active).

In the case of `CC(=O)c1ccc(Sc2nnnn2-c2ccccc2)c([N+](=O)[O-])c1`, the inhibition was 30.1% (active). `CC(=O)Oc1c(C)cc(Cl)cc1C(=O)Nc1ccc([N+](=O)[O-])cc1Cl`: the inhibition is 27.7% (active).

For the compound `Cc1sc2ncn(CC(=O)NCCCC(=O)Nc3ccc(C(C)C)cc3)c(=O)c2c1C`, the inhibition is 29.2% (active). The figure for `Cc1noc(-c2ccc(C(F)(F)F)cc2)c1NC(=O)Nc1ccc(Cl)cc1` is 24.2% (active); for `COc1ccc(C(=O)N/N=C/c2cc(Br)ccc2O)cc1OC` it is 29.6% (active); for `COc1ccccc1[C@@]1(C)ON(c2ccccc2C(F)(F)F)C1=O` it is 31.6% (active).

On to `Cc1sc2ncnc(N3CCC(C(=O)Nc4ccccc4C(C)(C)C)CC3)c2c1C`, for which the inhibition is 27.8% (active).

`CCc1ccc2[nH]c3nc(N/N=C/c4ccc(O)cc4O)nnc3c2c1`: the inhibition was 29.3% (active).

With `O=C(/C=C/c1ccc2ccccc2n1)N1CCN(S(=O)(=O)c2ccccc2F)CC1`, the inhibition is 25.5% (active). The figure for `CC(C)CC[n+]1ccccc1/C=C/c1ccc(N(C)C)cc1` is 26.6% (active); for `Cc1ccc(O)c(N=Nc2nccs2)c1` it is 23.2% (active). The figure for `CCOC(=O)C1=C(c2ccccc2)NC(=O)NC1c1ccc(O)c(Cl)c1` (stereo not given) is 30.5% (active). Regarding `CCN(CC)C(=O)C1CCCc2c1[nH]c1ccc(Cl)cc21` (stereo not given), the inhibition was 34.6% (active).

For `CCOC(=O)c1c(-c2ccccc2)oc2ccc(OCC(O)CN(C)C)cc12` (stereo not given), the inhibition was 32.5% (active).

Regarding `C=C1C(=O)C=C[C@]2(C)C[C@@H]3OC(=O)[C@](C)(O)[C@H]3C[C@@H]12`, the inhibition was 25.4% (active). As to `CCN(CC)c1ccc(/C=N/NC(=O)c2c(Cl)cnn2C)c(O)c1`, the inhibition is 26.9% (active).

On to `C=CCc1cccc(/C=N/NC(=O)CNc2ccccc2)c1O`, for which the inhibition was 32.9% (active). Turning to `Cc1cccc(NS(=O)(=O)c2ccc(C)c(C(=O)OCC(=O)Nc3cc(C)on3)c2)c1`, the inhibition is 32.1% (active).

In the case of `Cc1cccc(/C=N/NC(=O)c2c(-c3ccccc3)noc2C)c1O`, the inhibition is 35.6% (active).
